Drawing on article PMC7862700, “An all-to-all approach to the identification of sequence-specific readers for epigenetic DNA modifications on cytosine”, this text covers binding signal for 1 sequence.

Common to all, as to assay: DAPPL (digital affinity profiling via proximity ligation, sequencing); 10 mM Tris-HCl pH 7.5, 50 mM NaCl, 1 mM DTT, 4% glycerol, room temperature, 30 min; GST-TFs on glutathione beads, 16-mer random dsDNA library, 0.1% formaldehyde crosslink after washing; high values mean tight binding
Assay [1] addresses T1, FEV (Homo sapiens, UniProt Q99581 1-238).
T1 sequence: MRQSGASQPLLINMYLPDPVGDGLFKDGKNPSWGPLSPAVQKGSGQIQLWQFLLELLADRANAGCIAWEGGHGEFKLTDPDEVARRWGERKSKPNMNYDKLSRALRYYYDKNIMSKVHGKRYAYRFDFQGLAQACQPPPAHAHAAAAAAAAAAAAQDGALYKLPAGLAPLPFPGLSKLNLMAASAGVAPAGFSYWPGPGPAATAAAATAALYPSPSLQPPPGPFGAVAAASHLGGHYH
The note with it: protein: recombinant; tags: N-terminal GST; dsDNA, one strand shown. The essentials: (§1)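 Human transcription factors carrying a GST fusion were produced in yeast, bound to glutathione beads, tagged with DNA barcodes and pooled together with a tag-only sample. Each pool was held with 200 nmole of a random double-stranded 16-mer DNA library in Tris/NaCl/DTT/glycerol buffer for 30 min at room temperature, then washed, crosslinked in 0.1% formaldehyde, proximity-ligated with BsaI/T4 ligase (1 h, 37 °C), PCR-amplified and sequenced on an Illumina NextSeq500. Binding signal is the read frequency of each hexamer for a given factor divided by its frequency in the tag-only sample.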

The target of assay [2] is ETV5 (Homo sapiens, UniProt P41161 1-510). Conditions: protein: recombinant; tags: N-terminal GST; dsDNA, one strand shown. The gist of the method:
as §1

Assay [3] has as its target HSF1 (Homo sapiens, UniProt Q00613 1-529). Conditions: protein: recombinant; tags: N-terminal GST; chain copies: 3; dsDNA, one strand shown. The essentials:
as §1

Assay [4] addresses T2, SPIC (Homo sapiens, UniProt Q8N5J4 1-248).
T2 sequence: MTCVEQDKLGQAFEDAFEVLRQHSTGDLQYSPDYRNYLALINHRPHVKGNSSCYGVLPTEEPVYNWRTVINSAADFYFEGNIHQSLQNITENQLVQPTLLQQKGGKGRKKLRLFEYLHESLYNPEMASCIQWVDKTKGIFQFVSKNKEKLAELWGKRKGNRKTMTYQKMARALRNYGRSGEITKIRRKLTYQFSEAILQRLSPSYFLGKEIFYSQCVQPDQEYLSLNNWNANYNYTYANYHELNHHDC
The note with it: protein: recombinant; tags: N-terminal GST; dsDNA, one strand shown. The gist of the method:
as §1

In assay [5] the target is ELF4 (Homo sapiens, UniProt Q99607 1-663). The note with it: protein: recombinant; tags: N-terminal GST; dsDNA, one strand shown. The essentials: as §1
ELF4, sequence (Q99607 whole entry): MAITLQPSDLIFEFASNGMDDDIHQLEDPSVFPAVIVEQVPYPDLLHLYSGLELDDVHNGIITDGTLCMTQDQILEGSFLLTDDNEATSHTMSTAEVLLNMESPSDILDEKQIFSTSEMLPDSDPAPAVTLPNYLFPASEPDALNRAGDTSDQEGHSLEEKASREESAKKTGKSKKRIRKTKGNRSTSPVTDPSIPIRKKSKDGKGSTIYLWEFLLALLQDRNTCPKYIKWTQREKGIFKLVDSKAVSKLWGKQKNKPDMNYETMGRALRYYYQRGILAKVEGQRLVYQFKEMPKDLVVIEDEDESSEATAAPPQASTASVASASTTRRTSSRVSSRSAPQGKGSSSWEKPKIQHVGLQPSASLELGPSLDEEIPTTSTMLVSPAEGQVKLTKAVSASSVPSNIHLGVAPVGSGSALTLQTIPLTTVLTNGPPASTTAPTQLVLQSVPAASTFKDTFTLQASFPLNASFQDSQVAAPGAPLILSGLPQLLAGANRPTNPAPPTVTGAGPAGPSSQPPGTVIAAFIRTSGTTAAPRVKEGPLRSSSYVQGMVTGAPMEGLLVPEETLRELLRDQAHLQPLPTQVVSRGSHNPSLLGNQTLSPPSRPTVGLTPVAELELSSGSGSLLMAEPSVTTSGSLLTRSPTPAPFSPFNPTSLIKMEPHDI
Assay [6] concerns the target T3, ELK4 (Homo sapiens, UniProt P28324-2 1-405).
T3 sequence: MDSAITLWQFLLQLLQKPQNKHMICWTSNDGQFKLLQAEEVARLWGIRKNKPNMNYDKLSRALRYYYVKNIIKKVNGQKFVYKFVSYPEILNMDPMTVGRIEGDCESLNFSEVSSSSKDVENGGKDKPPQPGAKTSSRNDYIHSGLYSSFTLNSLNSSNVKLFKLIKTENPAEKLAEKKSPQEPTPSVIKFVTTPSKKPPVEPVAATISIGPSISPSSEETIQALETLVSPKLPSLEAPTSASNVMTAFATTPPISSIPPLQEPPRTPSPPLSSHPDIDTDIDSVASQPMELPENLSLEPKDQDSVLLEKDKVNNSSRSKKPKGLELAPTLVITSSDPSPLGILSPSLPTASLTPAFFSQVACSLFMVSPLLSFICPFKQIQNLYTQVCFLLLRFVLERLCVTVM
Conditions: protein: recombinant; tags: N-terminal GST; dsDNA, one strand shown. The gist of the method: as §1

Assay [7] concerns the target T4, ETV2 (Homo sapiens, UniProt O00321 1-342).
T4 sequence: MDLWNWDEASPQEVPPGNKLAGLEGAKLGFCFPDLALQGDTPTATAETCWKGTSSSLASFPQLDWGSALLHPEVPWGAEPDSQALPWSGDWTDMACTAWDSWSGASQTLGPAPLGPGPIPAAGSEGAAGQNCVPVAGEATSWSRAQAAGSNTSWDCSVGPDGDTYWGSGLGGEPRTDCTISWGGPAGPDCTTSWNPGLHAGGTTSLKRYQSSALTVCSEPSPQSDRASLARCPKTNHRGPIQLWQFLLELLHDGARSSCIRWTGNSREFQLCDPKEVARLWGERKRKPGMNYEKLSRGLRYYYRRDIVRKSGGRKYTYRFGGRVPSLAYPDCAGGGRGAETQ
The note with it: protein: recombinant; tags: N-terminal GST; dsDNA, one strand shown. The gist of the method: as §1

For assay [8], the target named is T5, ELF3 (Homo sapiens, UniProt P78545 1-371).
T5 sequence: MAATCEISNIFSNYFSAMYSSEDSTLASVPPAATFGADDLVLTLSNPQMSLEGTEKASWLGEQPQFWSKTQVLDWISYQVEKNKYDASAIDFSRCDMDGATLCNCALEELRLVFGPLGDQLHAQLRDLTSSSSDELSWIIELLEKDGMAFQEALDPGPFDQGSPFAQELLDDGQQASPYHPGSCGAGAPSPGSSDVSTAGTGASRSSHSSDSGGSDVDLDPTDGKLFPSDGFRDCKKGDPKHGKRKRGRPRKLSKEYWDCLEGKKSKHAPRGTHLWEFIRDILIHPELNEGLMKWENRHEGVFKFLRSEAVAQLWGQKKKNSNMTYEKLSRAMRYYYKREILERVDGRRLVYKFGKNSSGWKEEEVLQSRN
The note with it: protein: recombinant; tags: N-terminal GST; dsDNA, one strand shown. The gist of the method: as §1

The target of assay [9] is CRX (Homo sapiens, UniProt O43186 1-299). Conditions: protein: recombinant; tags: N-terminal GST; dsDNA, one strand shown. The essentials:
as §1

Assay [10] has as its target ETV1 (Homo sapiens, UniProt P50549 1-477). The note with it: protein: recombinant; tags: N-terminal GST; dsDNA, one strand shown. The gist of the method:
as §1

Assay [11] concerns the target T6, ERF (Homo sapiens, UniProt P50548 1-548).
T6 sequence: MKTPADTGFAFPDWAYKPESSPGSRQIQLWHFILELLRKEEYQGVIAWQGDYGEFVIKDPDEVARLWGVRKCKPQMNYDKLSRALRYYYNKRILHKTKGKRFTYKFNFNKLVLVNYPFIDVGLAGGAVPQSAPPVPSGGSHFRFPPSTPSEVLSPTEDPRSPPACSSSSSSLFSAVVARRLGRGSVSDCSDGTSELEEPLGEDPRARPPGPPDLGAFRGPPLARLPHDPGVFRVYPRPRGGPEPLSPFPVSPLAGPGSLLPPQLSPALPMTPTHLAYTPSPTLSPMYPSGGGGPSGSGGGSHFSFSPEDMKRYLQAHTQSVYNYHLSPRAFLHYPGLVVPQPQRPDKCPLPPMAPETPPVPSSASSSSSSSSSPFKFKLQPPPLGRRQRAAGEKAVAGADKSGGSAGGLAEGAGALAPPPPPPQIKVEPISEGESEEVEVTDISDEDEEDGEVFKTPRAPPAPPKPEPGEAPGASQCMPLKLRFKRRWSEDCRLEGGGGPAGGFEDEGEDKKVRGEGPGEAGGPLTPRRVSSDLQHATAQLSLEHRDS
Conditions: protein: recombinant; tags: N-terminal GST; dsDNA, one strand shown. The gist of the method:
as §1

In assay [12] the target is T7, ETV3L (Homo sapiens, UniProt Q6ZN32 1-361).
T7 sequence: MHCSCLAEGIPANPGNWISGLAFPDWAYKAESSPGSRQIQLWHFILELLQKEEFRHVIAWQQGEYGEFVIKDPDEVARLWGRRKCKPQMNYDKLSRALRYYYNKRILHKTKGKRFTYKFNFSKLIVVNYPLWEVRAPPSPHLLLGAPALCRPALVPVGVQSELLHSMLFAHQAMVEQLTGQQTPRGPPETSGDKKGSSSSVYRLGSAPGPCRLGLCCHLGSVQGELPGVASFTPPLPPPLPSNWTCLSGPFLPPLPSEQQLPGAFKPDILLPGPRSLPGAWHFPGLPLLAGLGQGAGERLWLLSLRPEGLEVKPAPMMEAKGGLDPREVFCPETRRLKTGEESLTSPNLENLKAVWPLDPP
Conditions: protein: recombinant; tags: N-terminal GST; dsDNA, one strand shown. The gist of the method: as §1

For assay [13], the target named is T8, ETS2 (Homo sapiens, UniProt P15036 1-469).
T8 sequence: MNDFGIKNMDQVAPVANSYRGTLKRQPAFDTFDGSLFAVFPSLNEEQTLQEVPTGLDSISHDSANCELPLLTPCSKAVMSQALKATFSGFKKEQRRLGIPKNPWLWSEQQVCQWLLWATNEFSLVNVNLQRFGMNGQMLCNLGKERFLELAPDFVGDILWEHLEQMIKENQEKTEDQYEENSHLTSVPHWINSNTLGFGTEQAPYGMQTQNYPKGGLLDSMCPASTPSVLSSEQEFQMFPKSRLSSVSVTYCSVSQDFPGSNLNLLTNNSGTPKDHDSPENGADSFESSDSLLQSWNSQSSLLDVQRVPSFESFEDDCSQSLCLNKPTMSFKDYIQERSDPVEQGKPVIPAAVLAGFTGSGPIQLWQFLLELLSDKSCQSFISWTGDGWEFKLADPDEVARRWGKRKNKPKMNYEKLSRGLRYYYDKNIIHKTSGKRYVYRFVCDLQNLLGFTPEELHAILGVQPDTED
Conditions: protein: recombinant; tags: N-terminal GST; dsDNA, one strand shown. The gist of the method: as §1

Assay [14] deals with T9, SPDEF (Homo sapiens, UniProt O95238 1-335).
T9 sequence: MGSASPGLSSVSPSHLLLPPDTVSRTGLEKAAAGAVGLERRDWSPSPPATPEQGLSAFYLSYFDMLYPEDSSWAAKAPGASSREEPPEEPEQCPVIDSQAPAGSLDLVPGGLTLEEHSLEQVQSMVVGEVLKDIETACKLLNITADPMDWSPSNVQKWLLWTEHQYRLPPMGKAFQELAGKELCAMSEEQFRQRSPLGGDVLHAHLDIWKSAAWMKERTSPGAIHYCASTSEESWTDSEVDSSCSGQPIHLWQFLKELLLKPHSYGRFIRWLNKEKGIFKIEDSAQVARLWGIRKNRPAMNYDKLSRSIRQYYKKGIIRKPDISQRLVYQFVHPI
The note with it: protein: recombinant; tags: N-terminal GST; dsDNA, one strand shown. The gist of the method: as §1

Assay [15] concerns the target T10, ETV7 (Homo sapiens, UniProt Q9Y603 1-341).
T10 sequence: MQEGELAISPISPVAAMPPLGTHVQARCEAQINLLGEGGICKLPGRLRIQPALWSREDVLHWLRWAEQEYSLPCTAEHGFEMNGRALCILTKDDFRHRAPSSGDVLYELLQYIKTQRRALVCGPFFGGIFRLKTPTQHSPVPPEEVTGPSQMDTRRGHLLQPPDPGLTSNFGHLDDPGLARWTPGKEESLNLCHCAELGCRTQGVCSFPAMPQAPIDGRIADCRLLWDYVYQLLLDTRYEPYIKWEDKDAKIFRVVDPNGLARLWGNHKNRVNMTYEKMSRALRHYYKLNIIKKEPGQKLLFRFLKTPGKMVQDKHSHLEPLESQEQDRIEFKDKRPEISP
Conditions: protein: recombinant; tags: N-terminal GST; dsDNA, one strand shown. The gist of the method:
as §1

In assay [16] the target is T11, ELF5 (Homo sapiens, UniProt Q9UKW6-2 1-255).
T11 sequence: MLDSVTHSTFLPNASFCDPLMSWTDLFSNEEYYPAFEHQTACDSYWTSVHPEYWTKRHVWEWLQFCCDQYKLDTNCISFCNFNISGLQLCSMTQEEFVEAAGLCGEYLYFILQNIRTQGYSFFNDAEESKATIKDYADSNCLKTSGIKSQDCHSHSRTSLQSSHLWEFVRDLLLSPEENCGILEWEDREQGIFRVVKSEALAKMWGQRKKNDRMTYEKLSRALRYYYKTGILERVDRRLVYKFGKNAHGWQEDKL
Conditions: protein: recombinant; tags: N-terminal GST; dsDNA, one strand shown. The essentials: as §1

The target of assay [17] is T12, ETV3 (Homo sapiens, UniProt P41162-2 1-143).
T12 sequence: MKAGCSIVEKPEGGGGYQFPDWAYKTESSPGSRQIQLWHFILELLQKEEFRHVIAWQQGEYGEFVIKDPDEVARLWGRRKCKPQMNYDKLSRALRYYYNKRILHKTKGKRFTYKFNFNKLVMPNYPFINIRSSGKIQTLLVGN
The note with it: protein: recombinant; tags: N-terminal GST; dsDNA, one strand shown. The gist of the method:
as §1

In assay [18] the target is ETV6 (Homo sapiens, UniProt P41212 1-452). Conditions: protein: recombinant; tags: N-terminal GST; dsDNA, one strand shown. The gist of the method: as §1
ETV6, sequence (P41212 whole entry): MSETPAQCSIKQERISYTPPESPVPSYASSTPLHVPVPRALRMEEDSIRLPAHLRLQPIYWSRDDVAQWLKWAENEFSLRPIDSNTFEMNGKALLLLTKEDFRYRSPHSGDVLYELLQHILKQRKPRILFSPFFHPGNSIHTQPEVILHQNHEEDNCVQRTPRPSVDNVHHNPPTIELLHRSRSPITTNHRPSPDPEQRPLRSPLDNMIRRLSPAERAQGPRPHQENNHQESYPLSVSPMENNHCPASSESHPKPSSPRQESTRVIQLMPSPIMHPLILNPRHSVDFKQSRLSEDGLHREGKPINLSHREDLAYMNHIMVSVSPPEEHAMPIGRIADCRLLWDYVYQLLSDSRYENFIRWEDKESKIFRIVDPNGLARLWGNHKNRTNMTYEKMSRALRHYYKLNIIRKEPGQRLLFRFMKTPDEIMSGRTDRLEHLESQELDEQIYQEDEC

HSF1, sequence (Q00613 whole entry): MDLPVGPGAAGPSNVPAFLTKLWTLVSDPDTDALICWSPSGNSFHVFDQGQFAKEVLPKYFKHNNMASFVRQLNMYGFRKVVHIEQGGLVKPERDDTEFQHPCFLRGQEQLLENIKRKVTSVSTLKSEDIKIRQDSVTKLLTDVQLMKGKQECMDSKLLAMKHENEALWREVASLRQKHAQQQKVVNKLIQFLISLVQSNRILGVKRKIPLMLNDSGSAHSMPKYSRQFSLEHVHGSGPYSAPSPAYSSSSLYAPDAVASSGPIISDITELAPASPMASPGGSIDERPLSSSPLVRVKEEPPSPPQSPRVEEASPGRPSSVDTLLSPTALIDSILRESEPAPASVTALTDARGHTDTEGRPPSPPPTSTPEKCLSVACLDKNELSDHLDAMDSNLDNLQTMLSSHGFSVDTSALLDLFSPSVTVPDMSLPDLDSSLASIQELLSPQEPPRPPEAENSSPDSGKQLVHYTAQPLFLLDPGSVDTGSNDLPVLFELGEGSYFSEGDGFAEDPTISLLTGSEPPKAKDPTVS
CRX, sequence (O43186 whole entry): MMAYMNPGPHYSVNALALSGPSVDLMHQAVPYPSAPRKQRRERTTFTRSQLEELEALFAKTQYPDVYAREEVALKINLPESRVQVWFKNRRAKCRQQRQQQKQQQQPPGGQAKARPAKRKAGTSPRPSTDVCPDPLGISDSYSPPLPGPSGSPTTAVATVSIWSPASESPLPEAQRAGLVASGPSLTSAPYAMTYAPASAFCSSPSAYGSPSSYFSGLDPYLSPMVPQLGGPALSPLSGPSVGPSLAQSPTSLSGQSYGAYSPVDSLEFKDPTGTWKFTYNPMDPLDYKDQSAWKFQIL
ETV1, sequence (P50549 whole entry): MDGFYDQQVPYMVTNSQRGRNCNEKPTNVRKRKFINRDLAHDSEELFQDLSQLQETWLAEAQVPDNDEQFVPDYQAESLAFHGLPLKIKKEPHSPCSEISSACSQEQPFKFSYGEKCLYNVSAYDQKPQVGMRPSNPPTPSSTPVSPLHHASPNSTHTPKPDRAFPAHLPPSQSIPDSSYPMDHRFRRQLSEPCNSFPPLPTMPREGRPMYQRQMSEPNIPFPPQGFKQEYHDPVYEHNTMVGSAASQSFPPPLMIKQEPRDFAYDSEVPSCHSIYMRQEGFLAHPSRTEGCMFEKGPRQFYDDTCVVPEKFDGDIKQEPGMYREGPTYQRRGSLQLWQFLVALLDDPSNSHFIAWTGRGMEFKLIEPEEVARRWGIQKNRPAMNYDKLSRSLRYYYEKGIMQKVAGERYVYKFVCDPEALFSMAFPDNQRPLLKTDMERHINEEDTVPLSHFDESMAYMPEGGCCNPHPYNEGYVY
ETV5, sequence (P41161 whole entry): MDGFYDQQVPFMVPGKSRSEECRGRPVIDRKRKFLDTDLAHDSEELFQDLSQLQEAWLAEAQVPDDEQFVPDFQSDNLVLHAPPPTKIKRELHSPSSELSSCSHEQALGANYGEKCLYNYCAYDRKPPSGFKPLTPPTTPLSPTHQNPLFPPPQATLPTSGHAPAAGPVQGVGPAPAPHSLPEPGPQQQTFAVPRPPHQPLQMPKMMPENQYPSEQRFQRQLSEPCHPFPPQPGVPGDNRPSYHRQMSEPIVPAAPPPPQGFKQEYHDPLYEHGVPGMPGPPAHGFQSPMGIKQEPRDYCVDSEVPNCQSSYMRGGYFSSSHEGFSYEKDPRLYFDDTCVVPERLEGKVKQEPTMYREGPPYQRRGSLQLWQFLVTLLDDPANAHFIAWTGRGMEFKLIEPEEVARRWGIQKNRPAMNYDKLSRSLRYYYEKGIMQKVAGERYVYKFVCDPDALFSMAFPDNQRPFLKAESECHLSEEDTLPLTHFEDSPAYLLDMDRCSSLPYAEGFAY

For TATGAT, the binding signal was 1.16 fold enrichment (6-mer frequency, TF over GST control) in assay [1]; 1.24 fold enrichment (6-mer frequency, TF over GST control) in [2]; 1.31 fold enrichment (6-mer frequency, TF over GST control) in assay [3]; 1.29 fold enrichment (6-mer frequency, TF over GST control) in assay [4]; 1.12 fold enrichment (6-mer frequency, TF over GST control) in [5]; 1.25 fold enrichment (6-mer frequency, TF over GST control) in [6]. Also, the binding signal in [7] was 1.27 fold enrichment (6-mer frequency, TF over GST control); in assay [8], 1.09 fold enrichment (6-mer frequency, TF over GST control); in assay [9] it was 1.5 fold enrichment (6-mer frequency, TF over GST control); in assay [10], 1.17 fold enrichment (6-mer frequency, TF over GST control); in [11] it was 1.22 fold enrichment (6-mer frequency, TF over GST control); in [12], 1.18 fold enrichment (6-mer frequency, TF over GST control). The binding signal is 1.17 fold enrichment (6-mer frequency, TF over GST control) in assay [13]; 1.23 fold enrichment (6-mer frequency, TF over GST control) in assay [14]; 1.25 fold enrichment (6-mer frequency, TF over GST control) in assay [15]; 1.26 fold enrichment (6-mer frequency, TF over GST control) in assay [16]; 1.26 fold enrichment (6-mer frequency, TF over GST control) in assay [17]; 1.17 fold enrichment (6-mer frequency, TF over GST control) in assay [18].
